# Structures can show the parent of a compound that is named as a salt. ± gives the uncertainty stated by the source.
# System: THP-1
# Assay: CD54 surface expression induction over DMSO control (% over DMSO); higher = stronger dendritic cell activation
# Details: exposure time: 24 h
# Method: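 hCLAT-like CD54 and CD86 surface expression on THP1 cells after 24 h exposure at a single concentration (highest non-cytotoxic concentration, or 100-200 µM if not cytotoxic). Flow cytometry (iQue) was run on 5,000 live cells.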
row,Structure (SMILES),CD54 surface expression induction
1,O=C(Oc1ccccc1)c1ccccc1O [Phenyl salicylate] (200 µM),-8.79 ± 7.5
2,CC1COc2ccccc2N1C(=O)C(Cl)Cl (stereo not given) [Benoxacor] (10 µM),13.4 ± 3.8
3,CCCCCCCCCCCCCCCC[N+](C)(C)Cc1ccccc1 [Benzylhexadecyldimethylammonium chloride] (10 µM),20.1 ± 7.5
4,COc1cc(C(C)C)c2c(c1)S(=O)(=O)N(COc1cc(=O)n3cccc(OCCN4CCCCC4)c3n1)C2=O (100 µM),61 ± 55
5,O=[N+]([O-])c1cc(N(CCO)CCO)ccc1NCCO (200 µM),3.92 ± 4.8
6,Cc1occc1S [2-Methyl-3-furanthiol] (200 µM),36.6 ± 1.1
7,Oc1c(Br)cc(Br)c2cccnc12 [Broxyquinoline] (100 µM),49.3 ± 18
8,O=c1cc(-c2ccccc2)oc2ccccc12 [Flavone] (200 µM),62.9 ± 14
9,"O=C(O)c1cc(O)c2ccccc2c1O [1,4-dihydroxy-2-naphthoic acid*] (10 µM)",374 ± 47
10,O=C(N/N=C/c1ccccc1O)c1ccncc1 [Salinazid] (10 µM),17.1 ± 8.6
11,C=CCOC(=O)/C=C\C(=O)OCC=C [Diprop-2-en-1-yl (2Z)-but-2-enedioate] (203 µM),-3.66 ± 5.6
12,O=C(O)CCCCCCCCC(=O)O [Decanedioic acid] (200 µM),-0.56 ± 5.1
13,C=C1CC[C@H](O)C/C1=C/C=C1\CCC[C@]2(C)[C@@H]([C@H](C)/C=C/[C@H](C)C(C)C)CC[C@@H]12 [Ergocalciferol*] (100 µM),108 ± 7.2
14,"Nc1cc(Cl)c(O)c(Cl)c1 [4-Amino-2,6-dichlorophenol] (100 µM)",18 ± 2
15,O=C(NS(=O)(=O)/C=C/c1ccccc1)c1ccc(F)cc1Cl (200 µM),1.54 ± 2.2
16,COc1cccc2c1C(=O)c1c(O)c3c(c(O)c1C2=O)C[C@@](O)(C(=O)CO)C[C@@H]3O[C@H]1C[C@H](N)[C@H](O)[C@H](C)O1 [Doxorubicin*] (10 µM),187 ± 27
17,"CC(C)=CCC/C(C)=C\CO [(2Z)-3,7-Dimethylocta-2,6-dien-1-ol] (200 µM)",-9.15 ± 2.5
18,"CC(C)c1ccc2cc(C(C)C)ccc2c1 [2,6-Diisopropylnaphthalene] (200 µM)",10.1 ± 1.7
19,O=C(OCc1ccccc1)c1ccc(O)cc1 [Benzylparaben] (100 µM),-6.45 ± 0.19
20,CC(C)NC(=O)c1ccc(C=O)cc1 [N-isopropyl-4-formylbenzamide] (100 µM),-11.6 ± 1.7

row,Structure (SMILES),CD54 surface expression induction
1,NC(=O)N/N=C/c1ccc([N+](=O)[O-])o1 [Nitrofurazone] (200 µM),15.9 ± 5.6
2,O=C1OC(OC(=O)c2cccnc2Nc2cccc(C(F)(F)F)c2)c2ccccc21 (stereo not given) [Talniflumate] (100 µM),1.7 ± 0.62
3,CC(C)=CCC1C(=O)N(c2ccccc2)N(c2ccccc2)C1=O [Feprazone] (200 µM),62.3 ± 3
4,CCCCc1ccc2[nH]c(NC(=O)OC)nc2c1 [Parbendazole*] (200 µM),262 ± 39
5,O=C(O)c1cccnc1Nc1cccc(C(F)(F)F)c1 [Niflumic acid] (100 µM),-11.5 ± 10
6,[Cl][Bi]([Cl])([c]1ccccc1)([c]1ccccc1)[c]1ccccc1 [Triphenylbismuthine dichloride] (10 µM),15.8 ± 5
7,COP(=O)(O)OP(=O)(O)OC [Dimethyl dihydrogen diphosphate] (200 µM),-11.2 ± 2.4
8,COc1cc(/C=C2\CCC/C(=C\c3ccc(O)c(OC)c3)C2=O)ccc1O [Cyclovalone] (10 µM),-1.01 ± 3
9,O=C(CCCCCCC(=O)Nc1ccccc1)NO [Vorinostat (SAHA)] (100 µM),4.99 ± 15
10,CCCCOCCOCCOCCO [2-[2-(2-Butoxyethoxy)ethoxy]ethanol] (115 µM),20.1 ± 15
11,CCCCCCCCN [n-Octylamine] (100 µM),-6.09 ± 0.05
12,CCOc1ccc2nc(S(N)(=O)=O)sc2c1 [Ethoxzolamide] (200 µM),3.81 ± 6
13,C=CC(=O)OCCOC(=O)CCC(=O)O [4-[2-(Acryloyloxy)ethoxy]-4-oxobutanoic acid] (200 µM),-1.6 ± 8.8
14,Cc1ccc(N)cc1O [5-Amino-2-methylphenol] (200 µM),34.1 ± 7.2
15,CCCSS/C(CCO)=C(/C)N(C=O)Cc1cnc(C)nc1N [Prosultiamine] (10 µM),-0.63 ± 2.5
16,CC(C)c1ccc2oc3nc(N)c(C(=O)O)cc3c(=O)c2c1 [Amlexanox] (100 µM),-5.95 ± 2.7
17,N=C(N)NN=C(/C=C/c1ccc([N+](=O)[O-])o1)/C=C/c1ccc([N+](=O)[O-])o1 [Nitrovin] (10 µM),76.1 ± 15
18,C=CCOC(Cn1ccnc1)c1ccc(Cl)cc1Cl (stereo not given) [Imazalil sulfate] (100 µM),11.6 ± 11
19,COc1ccc(-c2cc(=S)ss2)cc1 [Anethole trithione] (100 µM),-12.4 ± 13
20,CCCCCCCCCCCCCC[N+](C)(C)C [Tetradonium bromide] (10 µM),17.7 ± 3.4
